The source of these data is PubChem BioAssay (EPA / NIEHS).

Records with an inconclusive call do not appear. The source made the active and inactive calls. The calls were made as follows: active = hit-call score of the fitted dose curve at least 0.9, where 1 is the maximum; inconclusive = response in the unintended direction; inactive = score below 0.9.

Sequence of human Protein Tyrosine Phosphatase Non-receptor Type 9 (PTPN9), PTPN9 (gene 5780) (P43378 whole entry, looked up): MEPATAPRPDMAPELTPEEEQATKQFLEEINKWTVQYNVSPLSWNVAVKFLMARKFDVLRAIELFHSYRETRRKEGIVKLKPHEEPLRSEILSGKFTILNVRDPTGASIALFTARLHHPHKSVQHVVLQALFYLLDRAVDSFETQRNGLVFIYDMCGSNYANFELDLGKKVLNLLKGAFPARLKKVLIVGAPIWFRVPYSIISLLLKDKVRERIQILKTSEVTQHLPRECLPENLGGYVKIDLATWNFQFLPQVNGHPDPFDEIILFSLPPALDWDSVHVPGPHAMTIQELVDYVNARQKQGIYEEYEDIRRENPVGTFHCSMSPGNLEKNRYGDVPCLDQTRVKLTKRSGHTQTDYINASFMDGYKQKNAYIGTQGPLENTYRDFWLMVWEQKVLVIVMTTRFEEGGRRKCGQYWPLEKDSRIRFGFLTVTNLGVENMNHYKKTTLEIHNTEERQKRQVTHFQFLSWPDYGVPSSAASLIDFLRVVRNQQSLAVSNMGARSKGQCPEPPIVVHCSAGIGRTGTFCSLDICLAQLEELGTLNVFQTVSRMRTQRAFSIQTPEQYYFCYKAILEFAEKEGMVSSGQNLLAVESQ
Sequence of human Phosphodiesterase 10 (PDE10), PDE10A (gene 10846) (Q9Y233 whole entry, looked up): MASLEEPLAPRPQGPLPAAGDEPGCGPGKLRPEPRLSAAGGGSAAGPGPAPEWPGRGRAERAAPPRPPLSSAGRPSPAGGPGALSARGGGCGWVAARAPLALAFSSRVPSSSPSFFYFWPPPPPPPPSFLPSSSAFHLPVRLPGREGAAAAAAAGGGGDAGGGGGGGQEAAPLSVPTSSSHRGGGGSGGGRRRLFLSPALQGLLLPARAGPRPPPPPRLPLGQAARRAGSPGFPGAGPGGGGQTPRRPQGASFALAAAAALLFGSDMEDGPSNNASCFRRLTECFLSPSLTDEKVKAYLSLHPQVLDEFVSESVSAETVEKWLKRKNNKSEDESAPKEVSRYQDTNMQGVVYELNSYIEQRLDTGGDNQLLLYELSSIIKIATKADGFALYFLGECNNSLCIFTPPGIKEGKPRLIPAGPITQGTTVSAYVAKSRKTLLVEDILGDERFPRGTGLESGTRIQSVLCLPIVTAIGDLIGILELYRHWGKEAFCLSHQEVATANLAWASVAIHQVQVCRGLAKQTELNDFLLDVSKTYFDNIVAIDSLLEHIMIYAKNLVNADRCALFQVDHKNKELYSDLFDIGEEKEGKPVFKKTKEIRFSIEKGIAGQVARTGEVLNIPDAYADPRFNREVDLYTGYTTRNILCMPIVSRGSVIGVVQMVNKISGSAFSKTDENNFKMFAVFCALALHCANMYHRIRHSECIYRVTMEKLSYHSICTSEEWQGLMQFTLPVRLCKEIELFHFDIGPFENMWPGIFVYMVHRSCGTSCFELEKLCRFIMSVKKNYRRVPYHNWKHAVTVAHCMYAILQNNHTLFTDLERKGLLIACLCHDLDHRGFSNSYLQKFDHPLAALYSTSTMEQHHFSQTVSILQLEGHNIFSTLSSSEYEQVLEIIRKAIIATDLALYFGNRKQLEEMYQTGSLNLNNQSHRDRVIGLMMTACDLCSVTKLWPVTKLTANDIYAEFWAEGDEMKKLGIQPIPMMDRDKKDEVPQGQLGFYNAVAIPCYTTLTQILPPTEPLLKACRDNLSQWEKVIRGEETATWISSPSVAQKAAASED
Sequence of human Matrix Metalloproteinase-1 (MMP1), MMP1 (gene 4312) (P03956 whole entry, looked up): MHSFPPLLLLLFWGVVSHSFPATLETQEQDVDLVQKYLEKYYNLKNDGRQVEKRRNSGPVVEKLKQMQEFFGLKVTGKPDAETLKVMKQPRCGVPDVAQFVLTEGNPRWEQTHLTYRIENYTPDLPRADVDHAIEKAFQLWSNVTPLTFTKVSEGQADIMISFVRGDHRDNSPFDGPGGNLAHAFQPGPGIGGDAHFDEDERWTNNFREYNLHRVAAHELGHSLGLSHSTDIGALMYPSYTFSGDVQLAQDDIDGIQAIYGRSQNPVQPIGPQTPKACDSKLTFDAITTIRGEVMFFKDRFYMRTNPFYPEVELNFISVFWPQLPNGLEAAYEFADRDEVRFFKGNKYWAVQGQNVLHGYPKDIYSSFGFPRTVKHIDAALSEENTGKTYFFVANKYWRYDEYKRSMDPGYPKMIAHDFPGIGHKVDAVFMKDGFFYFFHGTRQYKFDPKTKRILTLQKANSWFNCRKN

For one assay, the target named is human Matrix Metalloproteinase-1 (MMP1), MMP1 (gene 4312) (UniProt P03956). As to the kind of experiment: NVS_ENZ_hMMP1: NovaScreen (NVS) Enzymatic Assay for human Matrix Metalloproteinase-1 (MMP1) (AID 2283181). In a few lines:
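Cell-free fluorescent substrate assay of human MMP1, read after 1 h. A single 25 uM duplicate screen was followed by concentration series to a maximum of 50 uM for actives meeting threshold; inhibition analysed against DMSO baseline.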
Regarding `CCN1CCC2(CC1)COc1cc3c(cc12)N(C(=O)c1ccc(-c2ccc(-c4nnc(C)o4)cc2C)cc1)CC3`, the molecule was classed as inactive.
One may read the AC50 as the concentration giving half of the maximal activity seen. On to `CC(=O)[O][Hg][c]1ccccc1`, for which the concentration at half-maximal activity (AC50) was 6.38 µM (active).
The same measure, in the same setting: with `C=C(C)C(=O)[O][Sn]([CH2]CCC)([CH2]CCC)[CH2]CCC` the figure was 3.07 µM (active).
`O=C(O)C(Cl)(Cl)Cl`: the call was inactive.

For a further assay, the target named is human Phosphodiesterase 5 (PDE5), PDE5A (gene 8654) (UniProt O76074). As to the kind of experiment: NVS_ENZ_hPDE5: NovaScreen (NVS) Enzymatic Assay for human Phosphodiesterase 5 (PDE5) (AID 2283194). Summed up: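 Screening began in duplicate at 25 uM, with actives taken into concentration-response. Enzyme activity of recombinant PDE5 toward its substrate was measured at 1 h by fluorescence mobility-shift detection, relative to DMSO controls.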
For `CCN1CCC2(CC1)COc1cc3c(cc12)N(C(=O)c1ccc(-c2ccc(-c4nnc(C)o4)cc2C)cc1)CC3`, the call was inactive.
Turning to `CC(=O)[O][Hg][c]1ccccc1`, the call was inactive.
Still for that read-out and setting: with `CC(C)(C)CC(C)(C)c1ccc(O)cc1` the entry was “inactive”.

In a further assay the target is human Phosphodiesterase 10 (PDE10), PDE10A (gene 10846) (UniProt Q9Y233). Description: NVS_ENZ_hPDE10: NovaScreen (NVS) Enzymatic Assay for human Phosphodiesterase 10 (PDE10) (AID 2283195). In a few lines:
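Readout is fluorescence intensity following electrophoretic mobility-shift separation, 1 h after dosing of isolated PDE10A protein. Hits meeting a preset threshold at 25 uM went to concentration series (max 50 uM), analysed relative to DMSO.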
As for `Nc1cccc2ccccc12`, the AC50 was 9.86 µM (active).
For `CC(C)c1ccc(CO)cc1`, the molecule was classed as inactive.
On the same count and under the same terms, with `O=C(Cl)c1ccc(Cl)cc1` the entry was “inactive”.
The same measure, in the same setting: with `CCCCC(CC)CO[N+](=O)[O-]` (stereo not given) the entry was “inactive”; with `Nc1ncc([N+](=O)[O-])s1`, “inactive”.
Still for that read-out and setting: with `Nc1ccc(Cl)cc1C(=O)c1ccccc1` the entry was “inactive”; with `O=Cc1cccc(Oc2ccccc2)c1`, “inactive”.
For `CC(Br)C(=O)O` (stereo not given), the call was inactive.
Take `COc1cccc(C=O)c1`: the result was inactive.
On the same count and under the same terms, with `ClC1=C(Cl)[C@]2(Cl)[C@@H]3[C@@H](Cl)[C@@H](Cl)C[C@@H]3[C@@]1(Cl)C2(Cl)Cl` the entry was “inactive”.

A further assay has as its target human Protein Tyrosine Phosphatase Non-receptor Type 9 (PTPN9), PTPN9 (gene 5780) (UniProt P43378). Description: NVS_ENZ_hPTPN9: NovaScreen (NVS) Enzymatic Assay for human Protein Tyrosine Phosphatase Non-receptor Type 9 (PTPN9) (AID 2283209). In a few lines:
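Sf9-expressed enzyme in a cell-free assay, fluorescence read 1.33 h after dosing with mobility-shift separation of substrate and product. Tested at 25 uM in duplicate, then up to 50 uM; signal loss versus DMSO.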
As for `CC(=O)[O][Hg][c]1ccccc1`, the AC50 is 17 µM (active).
On the same count and under the same terms, with `COc1cc(-c2ccc(N)c(OC)c2)ccc1N` the figure was 40.1 µM (active).
In the case of `CC(C)(C)CC(C)(C)c1ccc(O)cc1`, the outcome was inactive.
